{"source": "ChEMBL document CHEMBL1201862", "about": "“PubChem BioAssay data set” (2004)", "note": "The whole screen tested about 400,000 compounds, of which about 2,100 (0.53%) were called active. Not shown: some 14% with an inconclusive outcome. The rule behind the calls is not given here. The full list was thinned out, with actives kept by preference.", "data": [{"biological_target": "Ataxin-2 (Homo sapiens) (UniProt Q99700)", "sequence (Q99700 whole entry)": "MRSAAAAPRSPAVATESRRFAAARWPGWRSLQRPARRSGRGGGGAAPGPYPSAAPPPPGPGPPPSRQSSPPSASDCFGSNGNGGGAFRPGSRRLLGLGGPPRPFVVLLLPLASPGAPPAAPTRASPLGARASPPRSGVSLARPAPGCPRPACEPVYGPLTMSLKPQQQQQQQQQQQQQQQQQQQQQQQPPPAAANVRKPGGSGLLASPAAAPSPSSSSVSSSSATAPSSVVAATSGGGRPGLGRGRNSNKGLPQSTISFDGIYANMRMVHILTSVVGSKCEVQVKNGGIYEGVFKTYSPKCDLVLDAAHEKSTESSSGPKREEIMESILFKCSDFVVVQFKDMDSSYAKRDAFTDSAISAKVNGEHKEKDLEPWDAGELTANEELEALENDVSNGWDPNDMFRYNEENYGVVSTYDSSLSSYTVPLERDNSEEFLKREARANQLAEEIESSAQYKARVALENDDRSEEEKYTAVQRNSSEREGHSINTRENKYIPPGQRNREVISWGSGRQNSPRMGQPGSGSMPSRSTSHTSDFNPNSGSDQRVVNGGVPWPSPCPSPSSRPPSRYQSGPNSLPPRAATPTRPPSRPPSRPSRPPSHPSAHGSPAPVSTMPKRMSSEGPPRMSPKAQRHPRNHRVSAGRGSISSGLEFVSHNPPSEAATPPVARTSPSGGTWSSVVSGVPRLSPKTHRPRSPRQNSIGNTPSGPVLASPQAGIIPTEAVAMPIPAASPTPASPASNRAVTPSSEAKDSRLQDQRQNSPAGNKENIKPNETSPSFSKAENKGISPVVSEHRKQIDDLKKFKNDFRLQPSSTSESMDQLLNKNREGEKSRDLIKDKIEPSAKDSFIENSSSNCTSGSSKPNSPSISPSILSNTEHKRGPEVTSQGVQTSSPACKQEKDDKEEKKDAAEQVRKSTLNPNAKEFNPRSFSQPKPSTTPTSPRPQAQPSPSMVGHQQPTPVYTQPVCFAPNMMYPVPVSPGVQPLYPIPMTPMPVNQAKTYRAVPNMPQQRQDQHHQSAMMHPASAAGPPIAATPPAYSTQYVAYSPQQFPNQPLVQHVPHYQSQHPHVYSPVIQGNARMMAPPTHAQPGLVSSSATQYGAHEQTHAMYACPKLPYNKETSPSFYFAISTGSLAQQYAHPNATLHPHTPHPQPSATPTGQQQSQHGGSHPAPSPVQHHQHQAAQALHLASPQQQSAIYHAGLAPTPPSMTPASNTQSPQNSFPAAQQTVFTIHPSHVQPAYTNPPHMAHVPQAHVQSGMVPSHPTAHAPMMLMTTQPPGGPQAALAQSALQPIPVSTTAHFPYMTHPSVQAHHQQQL", "experiment": "qHTS for Inhibitors of ATXN expression.", "type": "functional", "values": [{"smiles": "CCOC(=O)C1(CCOC)CCCCC1=O", "note": "(stereo not drawn)", "Potency": "inactive"}, {"smiles": "COc1ccc(N2C(=O)CC(Sc3nnc(-c4ccccc4F)n3C)C2=O)cc1", "note": "(stereo not drawn)", "Potency": "39.8 µM (active)"}, {"smiles": "Oc1c(Br)cc(Br)cc1/C=N\\c1cccnc1", "Potency": "inactive"}, {"smiles": "CCCCNc1c(-c2ccc(OC)c(SC3CCCCC3)c2)nc2cnccn12", "Potency": "inactive"}, {"smiles": "N#C/C(=C(/O)COC(=O)COc1cccc(Br)c1)c1nc2ccccc2[nH]1", "Potency": "22.4 µM (active)"}, {"smiles": "CC(=O)C1=NN(c2ccccc2)C(c2ccc3c(c2)OCO3)N1c1ccccc1", "note": "(stereo not drawn)", "Potency": "inactive"}, {"smiles": "Cc1cc2cc3c(=O)[nH]c(=O)nc-3n(CC(O)C(O)C(O)CO)c2cc1C", "note": "(stereo not drawn)", "Potency": "inactive"}, {"smiles": "COc1ccc(Cn2c(SCC#N)nc3ccc(N4CCOCC4)cc3c2=O)cc1", "Potency": "inactive"}, {"smiles": "O=C(OCCOc1cccc(Cl)c1)c1ccc2ncsc2c1", "Potency": "inactive"}, {"smiles": "Fc1ccc(-n2cc(-c3ccccc3)c3c(S)ncnc32)cc1", "Potency": "39.8 µM (active)"}, {"smiles": "CCN(CC)C(=O)c1cccc(-c2csc(C(C)(O)c3cccc(OC)c3)n2)c1", "note": "(stereo not drawn)", "Potency": "35.5 µM (active)"}, {"smiles": "COc1ccccc1-c1cc(C(F)(F)F)nc(S(=O)(=O)CCCC(=O)N2CCCCC2C)n1", "note": "(stereo not drawn)", "Potency": "39.8 µM (active)"}, {"smiles": "COc1ccc(CNc2cc(C)nc3ccc(OC)cc23)cc1", "Potency": "inactive"}, {"smiles": "COc1cccc(-c2csc(/C(C#N)=C/Nc3cc4oc5ccccc5c4cc3OC)n2)c1", "Potency": "inactive"}, {"smiles": "C=CCC1=C/C(=C\\c2c(N)n3nc(CC(=O)N4CCCC4)sc3nc2=O)C=C(OC)C1=O", "Potency": "inactive"}, {"smiles": "CN(C(=S)NC(=O)C12CC3CC(CC(C3)C1)C2)c1ccc(O)cc1", "Potency": "inactive"}, {"smiles": "CC1CC(C)(C)N=C(S)N1CCC(=O)N1CCN(c2ccccc2)CC1", "note": "(stereo not drawn)", "Potency": "inactive"}, {"smiles": "Cc1ccc(NC(=O)Cn2ncc(Cl)c(Cl)c2=O)cc1S(=O)(=O)N1CCCCC1", "Potency": "31.6 µM (active)"}, {"smiles": "N#Cc1c2c(c(NCCOCCO)n3c1nc1ccccc13)CCCC2", "Potency": "inactive"}, {"smiles": "COc1ccc(OC)c2cc3ccccc3cc12", "Potency": "17.8 µM (active)"}, {"smiles": "Cc1ccc(-n2c(S)nnc2Cn2c(C)nc3ccccc32)cc1", "Potency": "inactive"}, {"smiles": "O=C1c2[nH]nc(-c3ccc(Br)cc3)c2C(c2cccc(O)c2)N1c1ccc(Cl)cc1", "note": "(stereo not drawn)", "Potency": "28.2 µM (active)"}, {"smiles": "CCc1nnc(NC(=O)c2sc3nc(C)cc(COC)c3c2N)s1", "Potency": "inactive"}, {"smiles": "COc1ccc(C(=O)NCCNc2nc3c(C)cccc3cc2C#N)cc1", "Potency": "inactive"}, {"smiles": "Cc1ccc([C@H]2C[C@H](O)[C@@H](n3cc(C4CC4)nn3)CN2Cc2cccs2)cc1", "Potency": "35.5 µM (active)"}, {"smiles": "COC(=O)c1c(NC(=O)c2ccc(N(C)S(=O)(=O)c3ccc(C)cc3)cc2)sc2c1CCCC2", "Potency": "inactive"}, {"smiles": "COCCNC(=O)c1c(N)n(/N=C/c2cccs2)c2nc3ccccc3nc12", "Potency": "inactive"}, {"smiles": "Cc1c(NC(=O)Nc2ccc(Cl)c(Cl)c2)sc(=S)n1C", "Potency": "39.8 µM (active)"}, {"smiles": "CCOc1ccc2nc3ncccc3c(O)c2c1", "Potency": "inactive"}, {"smiles": "Cc1c(Cl)cccc1N(CC(=O)NC(C)c1ccccc1)S(C)(=O)=O", "note": "(stereo not drawn)", "Potency": "inactive"}, {"smiles": "Cc1ccc2nc(N(CCCN(C)C)C(=O)c3ccc4c(c3)CCCC4)sc2c1", "Potency": "39.8 µM (active)"}, {"smiles": "Cc1[nH]c2ccccc2c1C(=O)CSc1ccc(Cl)cc1", "Potency": "inactive"}, {"smiles": "CCOC(=O)c1sc2nc(C3CC3)cc(-c3ccc(F)cc3)c2c1N", "Potency": "inactive"}, {"smiles": "C=C(C)c1nc(Oc2ccccc2)nc(Oc2ccccc2)n1", "Potency": "33.6 µM (active)"}, {"smiles": "O=C(CCSc1ccc(Cl)cc1)Nc1cccnc1", "Potency": "inactive"}, {"smiles": "O=C(Cn1ncc(Cl)c(Cl)c1=O)N1CCc2ccccc21", "Potency": "7.52 µM (active)"}, {"smiles": "COCCn1c(SCC(=O)NC2CC2)nc2ccccc21", "Potency": "inactive"}, {"smiles": "O=C(NCc1nnc2c3ccccc3c(-c3ccccc3)nn12)c1ccc(Cl)cc1", "Potency": "inactive"}, {"smiles": "C/C(=N\\NC(=O)c1ccc(C(=O)N/N=C(\\C)c2ccco2)o1)c1ccco1", "Potency": "inactive"}, {"smiles": "Cc1cccc(C(=O)NCC(=O)N2CC=C(c3ccccc3)CC2)c1", "Potency": "inactive"}, {"smiles": "Cc1cccc(C)c1N=C(S)NCCc1ccc(O)c(O)c1", "Potency": "inactive"}, {"smiles": "O=C(Cc1csc(N2CCOCC2)n1)N/N=C/c1ccccc1C(=O)O", "Potency": "inactive"}, {"smiles": "COc1ccccc1Cc1c(-c2cccc(Cl)c2)nc2ccc(C)cn12", "Potency": "22.4 µM (active)"}, {"smiles": "Cc1cc2oc(=O)cc(CN3CCOCC3)c2cc1Cl", "Potency": "inactive"}, {"smiles": "Cc1cccn2c(=O)c3cc(C(=O)NC4CCCC4)c(=N)n(Cc4ccc(F)cc4)c3nc12", "Potency": "inactive"}, {"smiles": "Cc1cc(C)cc(CC2CC(=O)N(c3cc(C)ccc3C)C2=O)c1", "note": "(stereo not drawn)", "Potency": "inactive"}, {"smiles": "COc1ccc(OC)c(NC(=O)CCN2CCN(C/C=C/c3ccccc3)CC2)c1", "Potency": "inactive"}, {"smiles": "CCN(CC)c1ncnc2c1cnn2Cc1ccc(Cl)cc1", "Potency": "inactive"}]}]}
